The record followed here is PubChem BioAssay (NCATS).

Test [1] deals with Lysosomal acid glucosylceramidase (Homo sapiens) (UniProt P04062). Kind of test: Glucocerebrosidase-p2 (AID 348; in the data active = potency below about 10 µM; also: potency is read from the fitted curve at half-maximal effect). Conditions: purified GBA, blue fluorogenic substrate, 40 min. The procedure, abridged: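 Normal human glucocerebrosidase (0.2 nM) with blue fluorogenic substrate (80 uM final) in citrate/phosphate pH 5.9 with 10mM sodium taurocholate, 0.01% tween-20; 40 min RT, NaOH/glycine stop; fluorescence Ex 365/Em 440; AC50 from a titration from 0.6 nM upwards.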
Chain of Lysosomal acid glucosylceramidase (Homo sapiens) (P04062 whole entry, looked up): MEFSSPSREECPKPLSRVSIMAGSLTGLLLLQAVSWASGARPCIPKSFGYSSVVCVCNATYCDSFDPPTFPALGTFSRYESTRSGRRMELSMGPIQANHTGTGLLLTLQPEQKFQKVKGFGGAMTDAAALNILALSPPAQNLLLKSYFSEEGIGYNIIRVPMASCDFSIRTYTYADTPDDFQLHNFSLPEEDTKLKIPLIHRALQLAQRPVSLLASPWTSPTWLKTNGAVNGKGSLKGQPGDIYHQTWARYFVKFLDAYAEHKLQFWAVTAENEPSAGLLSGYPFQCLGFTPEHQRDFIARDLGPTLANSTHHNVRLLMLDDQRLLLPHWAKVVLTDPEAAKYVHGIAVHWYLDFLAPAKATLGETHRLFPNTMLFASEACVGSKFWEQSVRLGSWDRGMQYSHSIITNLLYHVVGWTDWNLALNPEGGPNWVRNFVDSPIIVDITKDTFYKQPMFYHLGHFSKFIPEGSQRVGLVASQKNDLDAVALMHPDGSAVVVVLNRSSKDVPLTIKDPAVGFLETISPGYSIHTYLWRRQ

Test [2] is described as follows: AP1 Signaling Pathway (AID 357; active = well fitted curve in either direction with a large enough effect, not every such curve was filed as active;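 also: ME-180 reporter cells stimulated with EGF at its EC50 level; % is scaled to controls: 0 for no effect and ±100 for the full control effect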). Conditions: ME-180 AP-1-bla reporter, EGF-induced, beta-lactamase ratio, 5 h; at 7.69 µM (top of the series) unless noted. The essentials:
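A ratiometric CCF4 readout (405 nm excitation; 460 and 530 nm emission) quantified AP-1-driven beta-lactamase in ME-180 cells after 5 h with compound and EC50 EGF; AC50 values were derived for activators and inhibitors.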

Test [3] deals with Cytochrome P450 1A2 (Homo sapiens) (UniProt P05177). In words: p450-cyp1a2 (AID 410; calls by dose curve; also: potency is read from the fitted curve at half-maximal effect). The essentials:
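O-Demethylation of luciferin 6' methyl ether by human CYP1A2 is monitored as luciferase luminescence. Substrate sits at Km (100uM); enzyme is 20nM. Values are scaled to 57 uM furafylline as maximal inhibition.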

A short description of test [4]: NFAT Signaling Pathway (AID 444; active = well fitted curve in either direction with a large enough effect, not every such curve was filed as active;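 also: carbachol stimulus at about its EC50 of 1 µM final; % is scaled to controls: 0 for no effect and ±100 for the full control effect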). Conditions: Jurkat NFAT-bla M1, carbachol, beta-lactamase ratio, 5 h; at 7.69 µM (top of the series) unless noted. The procedure, abridged: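 Jurkat cells with NFAT-driven β-lactamase reporter and co-expressed M1 receptor, stimulated with carbachol (final 1 uM, ~EC50), compound titration, 5 h at 37 °C. CCF4 loaded 1 h at RT; 460/530 nm ratio gave %activity and AC50.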

Test [5] in a line: Stat Signaling Pathway (AID 446; active = well fitted curve in either direction with a large enough effect, not every such curve was filed as active;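 also: ME-180 cervical cancer cells given 40 pM IL-6 alongside compound; SIE-controlled beta-lactamase reporter measured as 460/530 nm FRET emission ratio; % is scaled to controls: 0 for no effect and ±100 for the full control effect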). Conditions: ME-180 SIE beta-lactamase reporter, IL-6 stimulated, 5 h; at 7.69 µM (top of the series) unless noted. The procedure, abridged:
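Normalization used AC90 stimulation (300 pM IL-6) and AC90 inhibition (125 nM pan-JAK inhibitor at 40 pM IL-6). The underlying signal is SIE-driven beta-lactamase in ME-180 cells after 5 h IL-6 exposure with compound.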

The target in test [6] is Glucocorticoid receptor (Homo sapiens) (UniProt P04150). Kind of test: GR-GFP Redistribution (AID 450;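 active = compounds whose dose series gives a full or clear partial fitted curve of increased nuclear translocation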; also: potency is read from the fitted curve at half-maximal effect). The conditions noted are these: U2OS GR-GFP nuclear translocation, laser cytometry, 2 h.
Chain of Glucocorticoid receptor (Homo sapiens) (P04150 whole entry, looked up, the tested form may be a part): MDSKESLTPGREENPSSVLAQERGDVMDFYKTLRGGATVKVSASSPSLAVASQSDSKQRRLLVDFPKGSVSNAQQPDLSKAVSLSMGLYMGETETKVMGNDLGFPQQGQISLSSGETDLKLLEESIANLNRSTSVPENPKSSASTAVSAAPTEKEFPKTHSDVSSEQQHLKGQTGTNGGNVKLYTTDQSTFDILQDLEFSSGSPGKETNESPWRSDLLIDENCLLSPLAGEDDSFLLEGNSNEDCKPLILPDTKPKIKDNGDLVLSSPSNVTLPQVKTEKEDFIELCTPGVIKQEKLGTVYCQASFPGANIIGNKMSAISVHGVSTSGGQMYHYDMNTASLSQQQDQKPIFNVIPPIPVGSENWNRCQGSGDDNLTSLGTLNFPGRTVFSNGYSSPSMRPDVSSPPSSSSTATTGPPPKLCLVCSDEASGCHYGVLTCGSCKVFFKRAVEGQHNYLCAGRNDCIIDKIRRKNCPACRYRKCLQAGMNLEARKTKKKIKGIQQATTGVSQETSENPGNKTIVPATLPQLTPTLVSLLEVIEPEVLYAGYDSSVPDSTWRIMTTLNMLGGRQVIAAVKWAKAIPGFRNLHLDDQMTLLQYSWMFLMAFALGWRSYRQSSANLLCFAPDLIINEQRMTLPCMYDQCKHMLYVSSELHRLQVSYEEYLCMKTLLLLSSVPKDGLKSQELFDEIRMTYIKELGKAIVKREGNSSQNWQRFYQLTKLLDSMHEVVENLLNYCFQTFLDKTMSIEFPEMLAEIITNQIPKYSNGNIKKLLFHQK
Test [7] has the same target. In words: GR-EFC Redistribution (AID 451; calls by dose curve; also: potency is read from the fitted curve at half-maximal effect). Conditions: CHO-K1 GR-EFC translocation, beta-gal luminescence, 2 h. The procedure, abridged: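 CHO-K1 cells expressing nuclear EA and GR-ED fragments of b-gal; compounds titrated up to 46 uM final, 2 h at 37 C. GR nuclear translocation read as complemented b-gal luminescence after 1 h RT detection.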
Test [8] addresses Mitogen-activated protein kinase 10 (Mus musculus) (UniProt Q61831). Kind of test: JNK3 AlphaScreen Assay (AID 530; active = well fitted curve in either direction with a large enough effect, not every such curve was filed as active;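 also: kinase came from lysate of stimulated human HepG2 cells; signal reports phosphorylation of biotinylated GST-cJun 1-79 at Ser73 with 10 µM ATP; % is scaled to controls: 0 for no effect and ±100 for the full control effect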). The procedure, abridged: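 Activity was read by AlphaScreen after JNK3-containing HepG2 lysate (cytokine pre-activated) phosphorylated biotinylated GST-cJun with 10 uM ATP at room temperature. Phospho-Ser73 cJun antibody with Protein-A acceptor beads provided detection.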
(In general: Alpha assays give light when donor and acceptor beads are brought close together.)

Test [9] addresses Cytochrome P450 3A4 (Homo sapiens) (UniProt P08684). Kind of test: qHTS Assay for Inhibitors and Substrates of Cytochrome P450 3A4 (AID 884). Also: potency is read from the fitted curve at half-maximal effect; nearly all actives have a fitted effect of over 50% in size. The procedure, abridged:
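Luminescent readout of luciferin produced by CYP3A4 (20 nM) dealkylation of Luciferin-PPXE, 25 uM (its KM). NADPH-driven reaction ran 60 min at RT after 10 min compound preincubation; data scaled to 57 uM ketoconazole as 100% inhibition.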
(In general: In qHTS, concentration-response curves come from the screen itself.)

For test [10] the target is unchanged. Kind of test: qHTS Assay for Activators of Cytochrome P450 3A4 (AID 885). Also: nearly all actives have a fitted effect of over 65% in size. The procedure, abridged: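 Human CYP3A4 dealkylates Luciferin-PPXE to luciferin, which luciferase detection converts to light. Substrate was at its KM (25uM), buffer 200mM KPO4, reaction 60 min at RT.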
The target in test [11] is Cytochrome P450 2C19 (Homo sapiens) (UniProt P33261). In words: qHTS Assay for Inhibitors and Substrates of Cytochrome P450 2C19 (AID 899). Also: potency is read from the fitted curve at half-maximal effect; nearly all actives have a fitted effect of over 60% in size. The essentials: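 Signal comes from luciferase acting on luciferin released by CYP2C19-mediated hydroxylation of Luciferin-H EGE, 10uM (KM). Assay mix: 5nM enzyme, 50mM KPO4; 60 min at 37C with NADPH regeneration. Data normalized against 57uM ketoconazole.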
Chain of Cytochrome P450 2C19 (Homo sapiens) (P33261 whole entry, looked up): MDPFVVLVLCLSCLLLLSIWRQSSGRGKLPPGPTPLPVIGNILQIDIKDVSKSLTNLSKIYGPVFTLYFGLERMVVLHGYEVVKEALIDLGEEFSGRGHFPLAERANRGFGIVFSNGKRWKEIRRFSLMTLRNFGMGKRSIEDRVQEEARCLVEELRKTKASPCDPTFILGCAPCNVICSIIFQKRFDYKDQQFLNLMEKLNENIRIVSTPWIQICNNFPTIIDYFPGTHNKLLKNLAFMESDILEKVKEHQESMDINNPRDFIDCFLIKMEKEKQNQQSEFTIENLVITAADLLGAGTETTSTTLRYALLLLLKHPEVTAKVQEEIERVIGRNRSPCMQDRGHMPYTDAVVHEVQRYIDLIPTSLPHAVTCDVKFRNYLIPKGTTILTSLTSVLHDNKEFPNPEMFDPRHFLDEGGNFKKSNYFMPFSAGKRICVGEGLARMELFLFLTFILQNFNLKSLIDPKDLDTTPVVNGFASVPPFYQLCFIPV

Test [12] in a line: qHTS Assay for Lipid Storage Modulators (AID 1519; calls by dose curve). Conditions: Drosophila S3 cells, BODIPY lipid droplet/cell ratio, laser cytometry, cells loaded with oleic acid; for activity change, negative = inhibition: at 57.5 µM (top of the series). The procedure, abridged: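 Cells seeded at 5,000 per well were treated with compounds over a concentration series and loaded with oleic acid (400 uM, as added). Lipid droplet fluorescence (488 nm excitation, 500-530 nm channel) was read by laser-scanning cytometry and normalized to 20 uM Triacsin C.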

For test [13], the target named is Dual specificity protein kinase CLK4 (Homo sapiens) (UniProt Q9HAZ1). In words: qHTS Assay for Inhibitors of CDC-like Kinase 4 (Kinase-Glo Assay) (AID 1770). Also: % is scaled to controls: 0 for no effect and ±100 for the full control effect; nearly all actives have a fitted effect of over 65% in size. The essentials:
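Substrate mix (RS peptide 100 uM, ATP 1 uM) dispensed, compound pinned in, then Clk4 added to 25 nM final. Incubated 4.5 h at RT; Kinase-Glo reagent added, luminescence read after 5 min.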

The target of test [14] is Ubiquitin carboxyl-terminal hydrolase 1 (Homo sapiens) (UniProt O94782). In words: Inhibitors of USP1/UAF1: Pilot qHTS (AID 504865).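 Also: rhodamine fluorescence freed from ubiquitin-rhodamine substrate followed over time; top concentration of the series differs between compounds; % is scaled to controls: 0 for no effect and ±100 for the full control effect; nearly all actives have a fitted effect of over 35% in size.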 The procedure, abridged: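 In 50mM HEPES pH 7.8 containing 0.5mM EDTA, 1mM TCEP, 0.1 mg/ml BSA and 0.01% Tween-20, 1nM USP1/UAF1 is exposed to compound for 15 min, then Ub-Rho (150nM final) is added and fluorescence is read over time.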
Chain of Ubiquitin carboxyl-terminal hydrolase 1 (Homo sapiens) (O94782 whole entry, looked up): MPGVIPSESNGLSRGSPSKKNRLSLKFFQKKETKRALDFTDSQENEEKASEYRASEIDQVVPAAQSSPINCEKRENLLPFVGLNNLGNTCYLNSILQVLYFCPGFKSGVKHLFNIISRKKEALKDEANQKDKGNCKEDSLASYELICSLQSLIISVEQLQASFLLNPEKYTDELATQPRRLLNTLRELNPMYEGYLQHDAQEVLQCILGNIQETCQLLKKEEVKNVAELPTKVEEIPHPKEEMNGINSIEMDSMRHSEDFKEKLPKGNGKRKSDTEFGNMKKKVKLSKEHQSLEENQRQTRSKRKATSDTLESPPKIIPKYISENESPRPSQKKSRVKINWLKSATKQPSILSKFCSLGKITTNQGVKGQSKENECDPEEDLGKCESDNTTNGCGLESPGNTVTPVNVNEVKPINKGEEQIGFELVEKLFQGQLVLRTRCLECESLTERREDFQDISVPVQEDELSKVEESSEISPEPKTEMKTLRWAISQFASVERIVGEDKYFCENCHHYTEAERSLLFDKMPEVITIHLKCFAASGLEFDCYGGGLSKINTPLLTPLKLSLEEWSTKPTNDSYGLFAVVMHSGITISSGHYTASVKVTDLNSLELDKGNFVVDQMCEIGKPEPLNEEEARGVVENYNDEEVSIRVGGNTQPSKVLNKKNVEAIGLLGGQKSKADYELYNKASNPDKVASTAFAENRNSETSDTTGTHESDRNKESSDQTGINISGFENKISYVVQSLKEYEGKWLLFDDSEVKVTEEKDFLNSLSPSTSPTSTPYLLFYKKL
The nature of test [15]: Primary qHTS for small molecule stabilizers of the endoplasmic reticulum resident proteome: Secreted ER Calcium Modulated Protein (SERCaMP) assay (AID 1508630). Also: % is scaled to controls: 0 for no effect and ±100 for the full control effect. The essentials:
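The SH-SY5Y reporter protocol was run at 3 concentrations up to 38.3 uM (primary) or 11 concentrations (follow-up): 16 h compound, 100 nM thapsigargin for 4 h, then extracellular luciferase luminescence.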

Test [16] concerns the target 3',5'-cyclic-AMP phosphodiesterase 4B (Homo sapiens) (UniProt Q07343). In words: qHTS Assay for Inhibitors of PDE-IV (AID 607; active = well fitted activation curve with a large enough effect in the main read-out, with a control signal flat, not every such curve was filed as active; also: % of control where 0% means no effect). The procedure, abridged:
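HEK293 ACTOne cells with CNG channel (1000/well), endogenous PDE4; membrane potential dye, compounds up to 22.9 uM final. Fluorescence Ex 535/Em 590; RO 20-1724 (100 uM final) as reference.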

In test [17] the target is Dual specificity protein kinase CLK4 (Homo sapiens) (UniProt Q9HAZ1). In words: qHTS Assay for Inhibitors of CDC-like Kinase 4 (ADP-FP Assay) (AID 1795).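 Also: recombinant human CLK4 phosphorylating RS repeat peptide at 1 µM ATP; % is scaled to controls: 0 for no effect and ±100 for the full control effect; nearly all actives have a fitted effect of over 60% in size.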 The essentials: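 Clk4 6.25 nM; RS peptide 100 uM; ATP 1 uM; 25 mM Tris pH 7.5, 10 mM MgCl2; 1 h reaction. ADP detected via antibody/orange tracer FP displacement; TG003 positive control.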
Chain of Dual specificity protein kinase CLK4 (Homo sapiens) (Q9HAZ1 whole entry, looked up): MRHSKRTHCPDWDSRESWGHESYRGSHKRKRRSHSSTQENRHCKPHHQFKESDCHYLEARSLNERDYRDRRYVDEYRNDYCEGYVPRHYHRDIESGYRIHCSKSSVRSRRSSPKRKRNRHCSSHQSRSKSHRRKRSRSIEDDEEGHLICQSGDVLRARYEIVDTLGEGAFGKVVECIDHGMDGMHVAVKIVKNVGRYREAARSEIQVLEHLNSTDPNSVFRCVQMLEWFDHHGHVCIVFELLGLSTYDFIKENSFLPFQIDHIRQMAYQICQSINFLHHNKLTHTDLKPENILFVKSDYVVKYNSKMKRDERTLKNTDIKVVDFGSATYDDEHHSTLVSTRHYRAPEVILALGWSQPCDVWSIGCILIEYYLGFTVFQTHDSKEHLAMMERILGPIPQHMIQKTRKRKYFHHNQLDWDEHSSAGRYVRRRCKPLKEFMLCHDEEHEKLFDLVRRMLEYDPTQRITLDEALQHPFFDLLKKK
Test [18] has the same target. Kind of test: qHTS Assay for Inhibitors of CDC-like Kinase 4 (ADP-Glo Assay) (AID 1771). Also: % is scaled to controls: 0 for no effect and ±100 for the full control effect; nearly all actives have a fitted effect of over 70% in size. The essentials:
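Compounds are pin-transferred onto substrate mix (100 uM RS peptide, 1 uM ATP), then 25 nM Clk4 is added. After 1 hr at room temperature, ADP-Glo reagent runs 45 min, detection reagent 30 min, then luminescence is read.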

Test [19] in a line: qHTS Assay for Identification of Small Molecule Agonists for Hypoxia Response Element Signaling Pathway (AID 914; active = well fitted activation curve with a large enough effect in the signal ratio, with a control signal flat, not every such curve was filed as active; the % refers to the signal ratio; also: % of control where 0% means no effect). The conditions noted are these: ME-180 (cervical carcinoma) HRE-bla reporter, beta-lactamase ratio, CoCl2, 17 h; activation: stronger effect = higher value. The essentials: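 qHTS titration; ME-180 HRE-bla cells; EC50 CoCl2 co-treatment, 17 h at 37 degrees Celsius; CCF4 dye, ex 405nm, em 460nm and 530nm; %Activity from ratio; AC50.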

Where [20] appears, read: measured here: cell count channel max response.
Setting [21] is: measured here: lipid channel max response.

Inconclusive results are not listed. The source made the active and inactive calls. Unless noted, calls follow the shape of the dose curve; as a rule, active = well fitted curve in the direction sought with a large enough effect; inconclusive = small, poorly fitted or top-dose-only effect, or another doubt; inactive = no such curve, though single readings can be large; an effect the other way counts as inactive or inconclusive.

Chain of Cytochrome P450 3A4 (Homo sapiens) (P08684 whole entry, looked up): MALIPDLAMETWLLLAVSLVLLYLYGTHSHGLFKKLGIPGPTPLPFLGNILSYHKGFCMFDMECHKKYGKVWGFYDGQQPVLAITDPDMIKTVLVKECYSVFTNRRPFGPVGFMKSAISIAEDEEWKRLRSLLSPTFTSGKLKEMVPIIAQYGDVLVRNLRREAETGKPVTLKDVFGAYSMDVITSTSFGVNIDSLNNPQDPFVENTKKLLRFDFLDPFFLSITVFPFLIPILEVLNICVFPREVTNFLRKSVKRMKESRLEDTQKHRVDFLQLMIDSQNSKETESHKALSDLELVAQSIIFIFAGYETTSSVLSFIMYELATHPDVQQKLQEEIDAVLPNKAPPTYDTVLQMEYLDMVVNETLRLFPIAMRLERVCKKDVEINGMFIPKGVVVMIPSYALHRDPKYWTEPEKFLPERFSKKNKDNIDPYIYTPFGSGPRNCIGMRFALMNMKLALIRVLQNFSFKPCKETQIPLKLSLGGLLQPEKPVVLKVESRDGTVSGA
Chain of Cytochrome P450 1A2 (Homo sapiens) (P05177 whole entry, looked up): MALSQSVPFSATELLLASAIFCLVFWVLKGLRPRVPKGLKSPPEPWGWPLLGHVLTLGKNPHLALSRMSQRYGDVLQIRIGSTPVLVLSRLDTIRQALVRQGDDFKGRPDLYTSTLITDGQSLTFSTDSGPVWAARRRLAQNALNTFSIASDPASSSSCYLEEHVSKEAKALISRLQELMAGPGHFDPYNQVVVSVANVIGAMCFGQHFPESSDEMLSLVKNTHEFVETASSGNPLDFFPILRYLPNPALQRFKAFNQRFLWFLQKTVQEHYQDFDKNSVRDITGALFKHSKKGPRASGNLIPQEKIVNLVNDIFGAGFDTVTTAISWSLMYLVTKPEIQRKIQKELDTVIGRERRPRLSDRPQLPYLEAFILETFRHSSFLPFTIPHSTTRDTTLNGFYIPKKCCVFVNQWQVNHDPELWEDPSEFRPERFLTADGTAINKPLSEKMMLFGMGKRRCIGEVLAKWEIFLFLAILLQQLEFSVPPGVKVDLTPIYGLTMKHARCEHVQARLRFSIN
Chain of 3',5'-cyclic-AMP phosphodiesterase 4B (Homo sapiens) (Q07343 whole entry, looked up): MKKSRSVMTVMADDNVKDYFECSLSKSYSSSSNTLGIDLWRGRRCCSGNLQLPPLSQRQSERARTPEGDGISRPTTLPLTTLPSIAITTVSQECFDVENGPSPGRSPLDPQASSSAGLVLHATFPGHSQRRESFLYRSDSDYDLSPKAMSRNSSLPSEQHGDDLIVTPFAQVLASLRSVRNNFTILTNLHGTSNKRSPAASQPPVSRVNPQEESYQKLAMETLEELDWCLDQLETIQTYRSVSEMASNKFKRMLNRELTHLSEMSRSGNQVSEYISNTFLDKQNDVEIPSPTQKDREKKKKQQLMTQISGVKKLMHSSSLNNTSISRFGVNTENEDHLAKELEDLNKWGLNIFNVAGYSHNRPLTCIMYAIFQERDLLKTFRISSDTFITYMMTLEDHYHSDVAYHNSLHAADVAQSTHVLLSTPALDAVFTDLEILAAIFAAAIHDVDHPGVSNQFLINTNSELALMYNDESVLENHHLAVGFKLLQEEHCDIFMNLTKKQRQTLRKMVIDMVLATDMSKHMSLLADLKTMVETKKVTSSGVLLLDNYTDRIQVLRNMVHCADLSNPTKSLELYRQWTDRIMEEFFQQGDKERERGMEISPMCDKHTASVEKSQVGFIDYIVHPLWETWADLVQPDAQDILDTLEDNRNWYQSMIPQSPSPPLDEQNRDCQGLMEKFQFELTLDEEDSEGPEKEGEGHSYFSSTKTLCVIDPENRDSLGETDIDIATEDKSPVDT

For the molecule `FC(F)(F)c1ccccc1-c1ccc2ncnc(NCc3cccnc3)c2c1`, the Potency was > 11.4 µM (inactive) in [1]; 1 µM (active) in [3]; > 46 µM (inactive) in test [6]; > 46 µM (inactive) in [7]; 1.58 µM (active) in [9]; 0.0079 µM (active) in test [11]. Moreover, the results for the activity change, negative = inhibition in test [2], in test [4] and in [12] were 5.26% (inactive), 21.5% (inactive) and -7.13% (inactive), respectively. For the same molecule, the activity, negative = inhibition in test [5] was -18.4% (inactive). For the same molecule, the molecule was classed as inactive in test [8]. Moreover, the Potency entry in test [10], in test [13], in test [14] and in test [15] was “inactive” in each case. Also, the max response in [12] (setting [20]) came to 9.95%; in test [12] (setting [21]), 2.08%.
For the molecule `CN(C)Cc1ccccc1-c1cncnc1Nc1ccccc1`, the figures for the Potency in test [1], in [6] and in test [7] were > 11.4 µM (inactive), > 46 µM (inactive) and > 46 µM (inactive), respectively. The activity change, negative = inhibition in test [2] is 7.98% (inactive); in test [12] it was 5.53% (inactive). Also, the activity, negative = inhibition in test [5] was 13.5% (inactive). Also, in [8], the call was inactive. In addition, the Potency result in test [16], in [13], in test [17], in [14] and in test [15] was “inactive” each time. Moreover, the max response in test [12] (setting [20]) came to 18.6%; in [12] (setting [21]), 26.9%.
Take `COCCn1c(=O)c(-c2cccc(C#N)c2)nc2cnc(N(C)C)nc21`: the Potency in test [1] was > 11.4 µM (inactive); in [3], 2 µM (active); in test [6], > 9.22 µM (inactive); in test [7] it was > 46 µM (inactive). Besides, the activity change, negative = inhibition was -1.01% (inactive) in test [2], -2.05% (inactive) in test [4] and 3.6% (inactive) in test [12]. The activity, negative = inhibition in [5] is -10.5% (inactive). Besides, the result in [8] was inactive. Moreover, the Potency entry in [16], in test [18], in test [17], in test [14] and in test [15] was “inactive” throughout. The max response in [12] (setting [20]) is 16.6%; in test [12] (setting [21]), 17.9%.
`COCCNc1nc(-c2ccccc2OC)nc2ccccc12`: the Potency in [1] was > 2.29 µM (inactive); in test [3], 0.794 µM (active); in [6], > 46 µM (inactive); in test [7] it was > 46 µM (inactive). Further, the activity change, negative = inhibition in [2] is 12.5% (inactive); in test [4], 8.54% (inactive); in [12] it was 6.78% (inactive). Further, in test [5], the activity, negative = inhibition was 7.08% (inactive). Further, in [8], the call was inactive. In addition, the Potency result in [16], in [10], in test [18], in test [17] and in test [15] was “inactive” each time. The max response in test [12] (setting [20]) was found to be 15.3%; in test [12] (setting [21]), 15.6%.
Regarding `Cn1c(=O)c(-c2cc(F)cc(F)c2)nc2cnc(N3CCOCC3)nc21`, the Potency in [1] is > 11.4 µM (inactive); in test [3] it was 5.01 µM (active); in test [6] it was > 9.22 µM (inactive); in [7], > 46 µM (inactive). For the same molecule, the values for the activity change, negative = inhibition in test [2], in [4] and in [12] were -11% (inactive), 14.4% (inactive) and 4.75% (inactive), respectively. Also, in test [5], the activity, negative = inhibition was -1.78% (inactive). Further, the outcome in test [8] was inactive. Further, the Potency entry in test [16], in [18], in [14] and in [15] was “inactive” in each case. Also, in test [19], the activation is -3.42% (inactive). Also, the results for the max response in test [12] (setting [20]) and in [12] (setting [21]) were 16.8% and 22.4%, respectively.
Take `COc1ccc(-n2c(=O)c(-c3cccs3)nc3cnc(OC)nc32)cc1`: the Potency was > 11.4 µM (inactive) in test [1]; 5.01 µM (active) in test [3]; > 9.22 µM (inactive) in test [6]; > 46 µM (inactive) in test [7]; 7.94 µM (active) in test [9]. For the same molecule, the activity change, negative = inhibition in test [2] was -22.9% (inactive); in test [4], -2.37% (inactive); in [12], 3.59% (inactive). In addition, in [5], the activity, negative = inhibition is -2.82% (inactive). Besides, the result in test [8] was inactive. Besides, the results for the max response in test [12] (setting [20]) and in test [12] (setting [21]) were 12.4% and 13.8%, respectively. Moreover, the Potency entry in [18], in test [17], in test [14] and in [15] was “inactive” throughout.
